Active and inactive are the calls of the source. The calls were made as follows: active = hit-call score of the fitted dose curve at least 0.9, where 1 is the maximum; inactive = score below 0.9.
Key:
Details in all cases: mRNA level, 48 h; actives raise or lower the signal
[1] = read-out: Cyclin D2 (CCND2), CCND2 (gene 894); experiment: LTEA_HepaRG_CCND2: Life Technologies and Expression Analysis (LTEA) Assay for Cyclin D2 (CCND2) using HepaRG (AID 2283449);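 also: CCND2 transcript measured by TaqMan qRT-PCR and normalised to three housekeeping genes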
How it was run: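 Chemicals in 0.5% DMSO, eight half-log concentrations from 100 uM top, were applied in duplicate for 48 h to human HepaRG cells in serum-free induction medium. CCND2 mRNA by TaqMan qRT-PCR, normalised to ACTB/GAPDH/POLR2A; bidirectional fit versus DMSO.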

[2] = read-out: Cyclin Dependent Kinase Inhibitor 1A (CDKN1A), CDKN1A (gene 1026); experiment: LTEA_HepaRG_CDKN1A: Life Technologies and Expression Analysis (LTEA) Assay for Cyclin Dependent Kinase Inhibitor 1A (CDKN1A) using HepaRG (AID 2283450)
How it was run: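 Differentiated HepaRG cells in serum-free induction medium, exposed 48 h in duplicate to eight half-log concentrations up to 100 uM in 0.5% DMSO. mRNA measured by TaqMan qRT-PCR, normalized to ACTB, GAPDH, POLR2A; bidirectional fit versus DMSO.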

[3] = read-out: Cyclin D1 (CCND1), CCND1 (gene 595); experiment: LTEA_HepaRG_CCND1: Life Technologies and Expression Analysis (LTEA) Assay for Cyclin D1 (CCND1) using HepaRG (AID 2283451);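 as to AC50: TaqMan qRT-PCR transcript level normalised to ACTB GAPDH and POLR2A housekeeping genes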
How it was run: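 Differentiated HepaRG cells exposed 48 h in serum-free induction medium to eight half-log concentrations from 100 uM top, 0.5% DMSO, duplicates. CCND1 mRNA measured by Fluidigm TaqMan qRT-PCR, normalised to ACTB, GAPDH, POLR2A; bidirectional fit.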

[4] = read-out: catalase (CAT), CAT (gene 847); experiment: LTEA_HepaRG_CAT: Life Technologies and Expression Analysis (LTEA) Assay for catalase (CAT) using HepaRG (AID 2283452);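 as to AC50: TaqMan qRT-PCR signal normalized to ACTB GAPDH and POLR2A housekeeping genes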
How it was run: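 HepaRG cells in serum-free induction medium, 0.5% DMSO vehicle, exposed 48 h in duplicate over 8 half-log concentrations from 100 uM. CAT mRNA measured by qRT-PCR, normalized to ACTB, GAPDH, POLR2A; bidirectional fit versus DMSO.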

[5] = read-out: flavin-containing dimethylaniline monooxygenases 3 (FMO3), FMO3 (gene 2328); experiment: LTEA_HepaRG_FMO3: Life Technologies and Expression Analysis (LTEA) Assay for flavin-containing dimethylaniline monooxygenases 3 (FMO3) using HepaRG (AID 2283453);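 as to AC50: FMO3 transcript by TaqMan qRT-PCR normalized to ACTB GAPDH and POLR2A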
How it was run: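 HepaRG, 48 h exposure, 8-pt half-log series from 100 uM, 0.5% DMSO vehicle, duplicates; FMO3 transcript by Fluidigm TaqMan qRT-PCR, housekeeping-normalized; gain/loss fit vs DMSO.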

[6] = read-out: Cytochrome P450 (CYP1A1), CYP1A1 (gene 1543); experiment: LTEA_HepaRG_CYP1A1: Life Technologies and Expression Analysis (LTEA) Assay for Cytochrome P450 (CYP1A1) using HepaRG (AID 2283454)
How it was run: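 Differentiated human HepaRG cells, after 48 h plating, exposed in duplicate for 48 h in serum-free induction medium to 8 half-log concentrations up to 100 uM in 0.5% DMSO. CYP1A1 mRNA by qRT-PCR, normalized to ACTB/GAPDH/POLR2A; bidirectional fit versus DMSO.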

[7] = read-out: CFLAR gene, CFLAR (gene 8837); experiment: LTEA_HepaRG_CFLAR: Life Technologies and Expression Analysis (LTEA) Assay for CFLAR gene using HepaRG (AID 2283455)
How it was run: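 Differentiated HepaRG cells in serum-free induction medium were exposed 48 h in duplicate to eight half-log concentrations up to 100 uM in 0.5% DMSO; mRNA measured by TaqMan qRT-PCR, normalized to ACTB, GAPDH, POLR2A; bidirectional fitting versus DMSO.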

[8] = read-out: Forkhead box O1 (FOXO1), FOXO1 (gene 2308); experiment: LTEA_HepaRG_FOXO1: Life Technologies and Expression Analysis (LTEA) Assay for Forkhead box O1 (FOXO1) using HepaRG (AID 2283456)
How it was run: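 Differentiated HepaRG cells, in serum-free induction medium with 0.5% DMSO, exposed 48 h in duplicate to 8-point half-log series from 100 uM. FOXO1 mRNA measured by TaqMan qRT-PCR, normalized to ACTB, GAPDH, POLR2A; bidirectional fit versus DMSO.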

[9] = read-out: Tumor necrosis factor receptor superfamily member 6 (Homo sapiens) (UniProt P25445); experiment: LTEA_HepaRG_FAS: Life Technologies and Expression Analysis (LTEA) Assay for Fas cell surface death receptor (FAS) using HepaRG (AID 2283447)
How it was run: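 Differentiated HepaRG cells in serum-free induction medium were exposed 48 h to 8 half-log concentrations up to 100 uM in 0.5% DMSO, in duplicate. FAS mRNA was measured by qRT-PCR normalised to ACTB, GAPDH and POLR2A; bidirectional fit versus DMSO.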

[10] = read-out: Fatty acid synthase (Homo sapiens) (UniProt P49327); experiment: LTEA_HepaRG_FASN: Life Technologies and Expression Analysis (LTEA) Assay for Fatty Acid Synthase (FASN) using HepaRG (AID 2283448)
How it was run: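 Transcript-level assay: HepaRG liver cells are treated for 48 h across an eight-point range topping at 100 uM, and FASN mRNA, normalized to three housekeeping genes, is compared with DMSO controls in both directions.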

Measured: AC50

Sequence of Fatty acid synthase (Homo sapiens) (P49327 whole entry, looked up): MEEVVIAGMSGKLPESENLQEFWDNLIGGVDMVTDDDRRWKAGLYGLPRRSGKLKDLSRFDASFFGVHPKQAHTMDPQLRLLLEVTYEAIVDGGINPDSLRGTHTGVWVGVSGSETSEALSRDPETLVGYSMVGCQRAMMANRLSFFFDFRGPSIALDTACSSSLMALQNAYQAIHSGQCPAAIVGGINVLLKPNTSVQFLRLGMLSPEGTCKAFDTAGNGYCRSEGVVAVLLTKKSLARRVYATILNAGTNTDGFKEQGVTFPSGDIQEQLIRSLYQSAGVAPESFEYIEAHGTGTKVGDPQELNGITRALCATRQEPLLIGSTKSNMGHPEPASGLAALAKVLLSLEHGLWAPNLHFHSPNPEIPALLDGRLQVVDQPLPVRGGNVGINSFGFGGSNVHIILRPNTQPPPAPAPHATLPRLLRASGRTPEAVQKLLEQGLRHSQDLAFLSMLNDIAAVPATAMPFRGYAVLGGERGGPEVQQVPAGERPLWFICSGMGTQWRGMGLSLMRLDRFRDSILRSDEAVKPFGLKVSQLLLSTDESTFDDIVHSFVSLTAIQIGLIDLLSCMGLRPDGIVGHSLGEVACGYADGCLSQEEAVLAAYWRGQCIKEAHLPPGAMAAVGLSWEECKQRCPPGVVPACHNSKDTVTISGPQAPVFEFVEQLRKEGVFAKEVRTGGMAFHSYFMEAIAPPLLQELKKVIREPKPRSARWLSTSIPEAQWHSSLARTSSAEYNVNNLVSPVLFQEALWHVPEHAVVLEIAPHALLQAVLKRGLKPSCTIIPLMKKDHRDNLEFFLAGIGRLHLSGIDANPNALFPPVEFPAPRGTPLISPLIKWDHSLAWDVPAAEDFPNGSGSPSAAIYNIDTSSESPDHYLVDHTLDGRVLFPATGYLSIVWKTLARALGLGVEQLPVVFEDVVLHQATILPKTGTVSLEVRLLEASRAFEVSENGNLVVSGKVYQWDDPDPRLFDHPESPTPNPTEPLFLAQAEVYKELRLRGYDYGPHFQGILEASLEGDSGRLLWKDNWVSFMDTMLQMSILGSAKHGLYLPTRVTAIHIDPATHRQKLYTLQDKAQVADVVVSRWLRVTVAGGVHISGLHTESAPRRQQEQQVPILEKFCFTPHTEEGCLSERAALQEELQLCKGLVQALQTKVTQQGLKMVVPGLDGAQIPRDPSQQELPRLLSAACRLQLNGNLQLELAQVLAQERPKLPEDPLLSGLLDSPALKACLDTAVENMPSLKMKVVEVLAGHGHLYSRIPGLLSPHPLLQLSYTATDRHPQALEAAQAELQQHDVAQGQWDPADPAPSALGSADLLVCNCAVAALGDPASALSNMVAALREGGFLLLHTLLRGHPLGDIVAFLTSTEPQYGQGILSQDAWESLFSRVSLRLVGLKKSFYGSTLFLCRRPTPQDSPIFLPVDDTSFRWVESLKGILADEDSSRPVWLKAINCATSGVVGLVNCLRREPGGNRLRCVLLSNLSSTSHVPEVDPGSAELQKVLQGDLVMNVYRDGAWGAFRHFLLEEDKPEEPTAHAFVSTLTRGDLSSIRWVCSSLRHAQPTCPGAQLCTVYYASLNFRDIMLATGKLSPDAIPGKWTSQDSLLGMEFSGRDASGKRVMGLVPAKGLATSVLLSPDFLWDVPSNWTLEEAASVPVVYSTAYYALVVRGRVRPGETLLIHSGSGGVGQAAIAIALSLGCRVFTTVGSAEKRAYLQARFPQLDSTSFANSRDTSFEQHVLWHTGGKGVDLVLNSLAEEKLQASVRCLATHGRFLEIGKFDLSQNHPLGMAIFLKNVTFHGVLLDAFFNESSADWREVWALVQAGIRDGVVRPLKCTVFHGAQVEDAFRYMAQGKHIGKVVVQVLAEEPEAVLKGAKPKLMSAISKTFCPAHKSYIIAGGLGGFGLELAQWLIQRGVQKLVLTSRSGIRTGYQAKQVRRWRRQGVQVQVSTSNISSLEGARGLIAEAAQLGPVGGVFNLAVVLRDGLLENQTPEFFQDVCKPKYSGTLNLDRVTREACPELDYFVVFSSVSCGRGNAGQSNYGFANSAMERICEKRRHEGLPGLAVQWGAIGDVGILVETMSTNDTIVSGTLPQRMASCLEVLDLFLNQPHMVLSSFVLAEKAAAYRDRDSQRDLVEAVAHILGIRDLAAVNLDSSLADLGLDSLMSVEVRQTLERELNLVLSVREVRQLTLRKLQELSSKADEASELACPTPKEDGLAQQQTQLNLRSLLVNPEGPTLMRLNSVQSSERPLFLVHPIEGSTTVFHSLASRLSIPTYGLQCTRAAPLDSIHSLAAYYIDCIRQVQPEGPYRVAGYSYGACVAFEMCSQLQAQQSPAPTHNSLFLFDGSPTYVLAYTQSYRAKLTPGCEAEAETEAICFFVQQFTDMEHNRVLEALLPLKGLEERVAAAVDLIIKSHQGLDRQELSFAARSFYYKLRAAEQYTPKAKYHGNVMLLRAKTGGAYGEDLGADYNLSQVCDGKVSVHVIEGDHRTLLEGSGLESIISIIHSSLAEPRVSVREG

CCCOC(=O)c1ccc(C(=O)OCCC)nc1
active: [6] 24.8 µM
not listed: [9] | [10]
inactive: all other assays above

CCC(C)OC(=O)N1CCCCC1CCO (centres undefined)
not listed: [5] | [6]
inactive: all other assays above

CCCCOC(=O)[C@@H](C)Oc1ccc(Oc2ccc(C(F)(F)F)cn2)cc1
inactive: [1] | [2] | [3] | [4] | [7] | [8]

S=C([S-])NCCNC(=S)[S-].[Mn+2]
active: [3] 0.485 µM | [4] 2.97 µM | [6] 8.74 µM | [7] 3.43 µM | [8] 9.26 µM
inactive: [1] | [2]

CCCOC(=O)NCCCN(C)C
not listed: [6] | [9] | [10]
inactive: all other assays above

CCCCOC(=O)C(C)Oc1ccc(Oc2ccc(C(F)(F)F)cn2)cc1 (centres undefined)
inactive: [2] | [3] | [4] | [5] | [7] | [8]

O=C(Nc1ccc([N+](=O)[O-])cc1Cl)c1cc(Cl)ccc1O
active: [3] 3.16 µM | [4] 2.85 µM | [7] 2.33 µM | [8] 3.33 µM
inactive: [1] | [2]

COC(=O)c1ccc(I)cc1S(=O)(=O)NC(=O)Nc1nc(C)nc(OC)n1
inactive: [1] | [2] | [3] | [4] | [7] | [8]

CCCCOCCOCCOCc1cc2c(cc1CCC)OCO2
not listed: [6] | [9] | [10]
inactive: all other assays above

C[C@]12C[C@H](O)[C@H]3[C@@H](CCC4=CC(=O)CC[C@@]43C)[C@@H]1CC[C@@H]2C(=O)CO
inactive: [1] | [2] | [3] | [4] | [7] | [8]

CCCN(CCC)c1c([N+](=O)[O-])cc(C(F)(F)F)c(N)c1[N+](=O)[O-]
inactive: [2] | [3] | [4] | [7] | [8]

C#CCOC(=O)[C@@H](C)Oc1ccc(Oc2ncc(Cl)cc2F)cc1
inactive: [2] | [3] | [4] | [7] | [8]

CCOC(=O)c1ccc(O)cc1
not listed: [6] | [9] | [10]
inactive: all other assays above

CSC(=O)c1cccc2nnsc12
inactive: [1] | [2] | [3] | [4] | [7] | [8]

C#C[C@]1(O)CC[C@H]2[C@@H]3CCC4=CC(=O)CC[C@@H]4[C@H]3CC[C@@]21CC
inactive: [1] | [2] | [3] | [4] | [7] | [8]

c1ccc(Nc2ccccc2)cc1
inactive: [2] | [3] | [4] | [7] | [8]

O=C(c1ccccc1)C1CCCCC1
inactive: [1] | [2] | [3] | [4] | [7] | [8]

O=C(O)C1(C(=O)Nc2ccc(Cl)cc2Cl)CC1
active: [3] 83.3 µM | [4] 77.4 µM
inactive: [2] | [7] | [8]

Cc1nn(C)c(Oc2ccccc2)c1C=NOCc1ccc(C(=O)OC(C)(C)C)cc1
active: [2] 6.99 µM | [3] 83.9 µM | [4] 2.16 µM | [5] 2.87 µM | [6] 19.6 µM | [8] 2.81 µM
inactive: [7]

COc1c(Cl)ccc(Cl)c1C(=O)O
not listed: [5] | [9] | [10]
inactive: all other assays above

COCCO
not listed: [1] | [9] | [10]
inactive: all other assays above

N[C@@H](Cc1cc(I)c(Oc2ccc(O)c(I)c2)c(I)c1)C(=O)O
active: [4] 7.94 µM
inactive: [1] | [2] | [3] | [7] | [8]

CCCCCCC(C)OC(=O)COc1nc(F)c(Cl)c(N)c1Cl (centres undefined)
not listed: [6] | [9] | [10]
inactive: all other assays above

C=CCOC(Cn1ccnc1)c1ccc(Cl)cc1Cl (centres undefined)
active: [2] 28.6 µM | [3] 90.5 µM | [4] 33.5 µM | [7] 79.2 µM | [8] 78.1 µM
inactive: [1]

C[C@]12CC[C@@H]3c4ccc(O)cc4C[C@@H](CCCCCCCCCS(=O)CCCC(F)(F)C(F)(F)F)[C@H]3[C@@H]1CC[C@@H]2O (some centres undefined)
active: [1] 0.05 µM | [3] 0.0338 µM | [4] 15.6 µM | [8] 0.0681 µM
inactive: [2] | [7]

CC1(C)C(C=C(Cl)Cl)C1C(=O)OCc1cccc(Oc2ccccc2)c1 (centres undefined)
not listed: [6] | [9] | [10]
inactive: all other assays above

N#CSCSc1nc2ccccc2s1
inactive: [1] | [2] | [3] | [4] | [7] | [8]

CCCCCOC(=O)COc1cc(N2C(=O)C3=C(CCCC3)C2=O)c(F)cc1Cl
inactive: [1] | [2] | [3] | [4] | [7] | [8]

COC(=O)CSc1cc(N=c2sc(=O)n3n2CCCC3)c(F)cc1Cl
active: [6] 64.9 µM
not listed: [5] | [9] | [10]
inactive: all other assays above

— PubChem BioAssay (EPA / NIEHS)
